Screening data as filed in PubChem BioAssay.
Hits are enriched below; roughly 4.3% of the tested compounds scored in any of these assays.
MITF act – MITF TRPM1 promoter activation in melanoma cells | activation, % at 12.5 µM | SK-MEL-5 TRPM1-promoter luciferase, 24 h; % of positive control, neutral wells = 0 | hit rate 0.75% among 300,000;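 active = mean activation of at least 80% with every replicate also reaching 80%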;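 note: 0% = neutral control wells and 100% = parthenolide positive control wells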
MLL AF4-AF9 inh – blocks AF4 peptide binding to human AF9; AlphaScreen, biotin-AF4 peptide binding to FLAG-AF9; inhibition, % at 10 µM; hit rate 0.47% among 350,000;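 active = every replicate reaching a set inhibition limit, whatever the replicate mean, cut at about 25% in these data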;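 note: 0% = plate neutral control median and 100% = total signal loss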
Wnt act – activators of Wnt/beta-catenin signaling; AID 743398; hit rate 1.2% among 300,000; activation, % at 9.35 µM; Wnt/beta-catenin reporter cell assay, activator, plate reader; in the data active = activation above about 30%, passing the limit was not always enough;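 note: 0% = neutral control wells and 100% = positive control wells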
esBAF inh – blocks esBAF chromatin remodeling in mouse ES cells | Bmi1-luciferase knock-in reporter, 24 h; 100% = twice the neutral-well signal | reporter increase, % at 12.5 µM | hit rate 2% among 350,000 | AID 602393; in the data active = activation above about 40%;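 note: 0% = median of the plate's neutral control wells and 100% = double that signal; a rise in the Bmi1 reporter signal indicates esBAF inhibition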
SMARCA2 act – increases SMARCA2 function in MMTV reporter cells; MG213 cells, MMTV-luciferase reporter, dexamethasone, overnight; hit rate 1% among 370,000; activation, % at 9.1 µM; AID 652017; in the data active = activation above about 7.8%;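 note: 0% = vehicle wells and 100% = reference activator wells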
FGF22 binding – FGF22 (human) thermal shift binding; Q9HCT0; recombinant FGF22 thermal shift, SYPRO orange fluorescence; percent of sucrose octasulfate shift, DMSO zero; activity (Tm shift, normalised), % at 9.99 µM; hit rate 1.5% among 340,000; AID 651658;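 active = mean Tm shift, scaled 0 neutral to 100 positive control, at about 1.3% or above, every replicate too, limit read from the data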
Target sequence (Q9HCT0 whole entry, looked up): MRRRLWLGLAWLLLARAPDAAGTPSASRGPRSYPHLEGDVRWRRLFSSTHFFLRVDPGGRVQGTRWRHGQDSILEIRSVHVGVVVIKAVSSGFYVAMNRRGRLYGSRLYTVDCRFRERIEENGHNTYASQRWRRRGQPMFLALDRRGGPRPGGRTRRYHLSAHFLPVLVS
Starred values were filed as active, the others as inactive.

`C[C@H](CO)N1C[C@H](C)[C@H](CN(C)C(=O)Nc2ccccc2)Oc2ccc(NC(=O)Nc3ccc(F)cc3)cc2CC1=O` gave MLL AF4-AF9 inh 6, esBAF inh 1 and FGF22 binding -1.
Screening CCOC(=O)c1sc(-c2ccc(Br)cc2)cc1N returned MITF act 114*, MLL AF4-AF9 inh -25, Wnt act inconclusive, esBAF inh 34, SMARCA2 act 3 and FGF22 binding 0.
CCCNC(=O)N1[C@@H](CO)[C@@H]2c3ccccc3N(C(=O)NC(C)C)C[C@@H]21 was read as MLL AF4-AF9 inh -4, esBAF inh -9 and FGF22 binding 0.
`O=c1c2cccc3c2c(nn1CN1CCOCC1)-c1ccccc1-3` gave MITF act -27 and esBAF inh 0.
[O-][N+](=Cc1ccccc1)CC1(O)CCCCC1 was read as MLL AF4-AF9 inh -6, Wnt act -6, esBAF inh 0, SMARCA2 act 1 and FGF22 binding 43*.
For COc1ccc(-c2ccc([C@@H]3[C@@H](CO)N4C(=O)CN(C(=O)NC(C)C)C[C@@H]34)cc2)cc1 the results were MLL AF4-AF9 inh -11.
For O=S(=O)(/N=C(/Nc1nc2ccccc2s1)c1ccccc1)c1ccc(F)cc1 the results were MITF act 48, MLL AF4-AF9 inh -1, Wnt act 25, esBAF inh 50* and SMARCA2 act 5.
C[C@H]1[C@@H]2C[C@@]3(O[C@H](c4ccccn4)N=C3C[C@@H]1c1ccccc1)N(Cc1ccncc1)C2=O was read as MLL AF4-AF9 inh -2, Wnt act 0, SMARCA2 act -1 and FGF22 binding 48*.
`COc1ccc(CC2(CO)CCN(Cc3cnc(-c4ccccc4C)nc3)CC2)cc1` gave MITF act 4, Wnt act -1, esBAF inh 11, SMARCA2 act -5 and FGF22 binding 44*.
Cc1ccc(OCCn2c(=O)sc3ccccc32)cc1 was read as MITF act 92*, Wnt act 23, esBAF inh 76* and SMARCA2 act 7.
For CC(C)NC(=O)Nc1ccc2c(c1)C(=O)N([C@@H](C)CO)C[C@H](C)[C@H](CN(C)C(=O)C1CCCCC1)OCCCC[C@@H](C)O2 the results were MLL AF4-AF9 inh -3, esBAF inh -7 and FGF22 binding 1.
`S=C(NCCc1ccccc1)Nc1ccc(Cl)cc1` gave MITF act 23, MLL AF4-AF9 inh -7, Wnt act -2, SMARCA2 act 0 and FGF22 binding 1.5*.
Screening CCOc1ccc(Nc2nc3ccccc3n2C)cc1 returned MITF act 95*, MLL AF4-AF9 inh 3, Wnt act 27, esBAF inh 52*, SMARCA2 act 4 and FGF22 binding 0.
CCOc1[nH]n(-c2ccccc2)c(=O)c1C=NCC(=O)OC was read as MITF act 1, MLL AF4-AF9 inh 0, Wnt act -1, esBAF inh -6, SMARCA2 act -1 and FGF22 binding 43*.
Screening CN(C(=O)c1ccc(OC2CCN(S(=O)(=O)N(C)C)CC2)cc1)C1CCCCC1 returned MITF act 1, MLL AF4-AF9 inh 0, Wnt act -1, SMARCA2 act -1 and FGF22 binding 0.
Screening COc1cc(OC)cc(-c2nnc(SCC(=O)N(C(C)C)C(C)C)o2)c1 returned MITF act 4, esBAF inh -3 and SMARCA2 act -2.
Screening COC(=O)c1ccc(Cl)cc1NC(=O)/C=C/c1ccc(C)o1 returned MITF act 7, MLL AF4-AF9 inh -1, Wnt act -5, SMARCA2 act -1 and FGF22 binding 44*.
`O=C(c1cc(-c2ccc(Cl)c(Cl)c2)on1)N1CCCCC1` gave MITF act 104*, esBAF inh 56* and SMARCA2 act 5.
O=C(c1ccccn1)N1C[C@H]2[C@@H](c3ccccc31)[C@@H](CO)N2C(=O)Nc1ccccc1Cl was read as esBAF inh -2.
`O=C(NC1=NCCS1)c1ccccc1OCc1ccccc1Cl` gave MITF act 1, MLL AF4-AF9 inh 0, Wnt act 0, SMARCA2 act 1 and FGF22 binding 44*.
